Source: PubChem BioAssay (Tox21)
The source made the active and inactive calls. The call rests on the fitted dose curve; in most records, active means well fitted curve in the direction sought with a large enough effect in the repeat runs; inconclusive means weak or mixed curves; inactive means flat fitted curve, though single readings scatter.

Assay: qHTS assay to test for compound auto fluorescence at 460 nm (blue) in HEK293 cell free culture (AID 720681)
Details: cell-free medium, autofluorescence 405/460 nm (blue); series mostly up to 91.3 µM
How it was run: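 Blue fluorescence (Ex 405/Em 460 nm, triamterene-equivalent) was read immediately after pin transfer of compound or DMSO into medium (DMEM, 10% FBS) without cells.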

Compound	outcome
COP(=O)(OC)C(O)C(Cl)(Cl)Cl (configuration not stated)	inactive
Cc1cc(Cl)ccc1OCC(=O)O	inactive
CCCC[n+]1ccccc1C	inactive
O=C(O)COc1ccc(Cl)cc1Cl	inactive
CC(=O)[O][Hg][c]1ccccc1	inactive
O=C(O)C(Cl)Cl	inactive
CCCC[n+]1ccc(C)cc1	inactive
O=c1nc(O)n(Cl)c(=O)n1Cl	inactive
CCCCCCCCCCCCCC[P+](CCCCCC)(CCCCCC)CCCCCC	inactive
CCC(=O)C(CC(C)N(C)C)(c1ccccc1)c1ccccc1 (configuration not stated)	inactive
O=C(O)C(Cl)(Cl)Cl	inactive
CCC[N+]1(C)CCCC1	inactive
O=C(O)CC(O)(CC(=O)O)C(=O)O	inactive
CC(Cl)(Cl)C(=O)O	inactive
Nc1ccc(Cl)cc1	inactive
O=C(O)CCl	inactive

Compound	outcome
CCCCn1cc[n+](C)c1C	inactive
CC[N+](CC)(CC)CC	inactive
O=C(O)c1nc(Cl)ccc1Cl	inactive
Cc1cc(Cl)ccc1N	inactive
CCCCCCCCCCn1cc[n+](C)c1	inactive
COc1ccc(N)cc1	inactive
Nc1ccccc1	inactive
CCCC[n+]1ccccc1	inactive
CC(=O)O	inactive
O=c1[nH]c(=O)n(Cl)c(=O)n1Cl	inactive
O=P1(N(CCCl)CCCl)NCCCO1 (configuration not stated)	inactive
Cc1cc(-c2ccc(N)c(C)c2)ccc1N	inactive
C1CCC(NC2CCCCC2)CC1	inactive
COCC(=O)N(c1c(C)cccc1C)C(C)C(=O)OC (configuration not stated)	inactive
CN(C)[C@@H]1C(=O)C(C(N)=O)=C(O)[C@@]2(O)C(=O)C3=C(O)c4c(O)cccc4[C@@](C)(O)[C@H]3[C@H](O)[C@@H]12	inactive
CCCn1cc[n+](C)c1	inactive

Assay: qHTS assay to test for compound auto fluorescence at 535 nm (green) in HEK293 cell free culture (AID 720682)
Details: cell-free medium, green autofluorescence 485/535 nm; series mostly up to 91.3 µM
How it was run: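 Each library compound, or DMSO control, is added by pintool to medium alone, comprising DMEM and 10% FBS. Emission at 535 nm following 485 nm excitation is quantified against fluorescein.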

Compound	outcome
COP(=O)(OC)C(O)C(Cl)(Cl)Cl (configuration not stated)	inactive
O=C(O)c1ccccc1O	inactive
Cc1cc(Cl)ccc1OCC(=O)O	inactive
CCCC[n+]1ccccc1C	inactive
O=C(O)COc1ccc(Cl)cc1Cl	inactive
CC(=O)[O][Hg][c]1ccccc1	inactive
O=C(O)C(Cl)Cl	inactive
CCCC[n+]1ccc(C)cc1	inactive
O=c1nc(O)n(Cl)c(=O)n1Cl	inactive
CCCCCCCCCCCCCC[P+](CCCCCC)(CCCCCC)CCCCCC	inactive
CCC(=O)C(CC(C)N(C)C)(c1ccccc1)c1ccccc1 (configuration not stated)	inactive
O=C(O)C(Cl)(Cl)Cl	inactive
CCC[N+]1(C)CCCC1	inactive
O=C(O)CC(O)(CC(=O)O)C(=O)O	inactive
CC(Cl)(Cl)C(=O)O	inactive
Nc1ccc(Cl)cc1	inactive
O=C(O)CCl	inactive

Compound	outcome
CCCCn1cc[n+](C)c1C	inactive
CC[N+](CC)(CC)CC	inactive
O=C(O)c1nc(Cl)ccc1Cl	inactive
Cc1cc(Cl)ccc1N	inactive
CCCCCCCCCCn1cc[n+](C)c1	inactive
COc1ccc(N)cc1	inactive
Nc1ccccc1	inactive
CCCC[n+]1ccccc1	inactive
CC(=O)O	inactive
O=c1[nH]c(=O)n(Cl)c(=O)n1Cl	inactive
O=P1(N(CCCl)CCCl)NCCCO1 (configuration not stated)	inactive
Cc1cc(-c2ccc(N)c(C)c2)ccc1N	inactive
C1CCC(NC2CCCCC2)CC1	inactive
COCC(=O)N(c1c(C)cccc1C)C(C)C(=O)OC (configuration not stated)	inactive
CN(C)[C@@H]1C(=O)C(C(N)=O)=C(O)[C@@]2(O)C(=O)C3=C(O)c4c(O)cccc4[C@@](C)(O)[C@H]3[C@H](O)[C@@H]12	inactive
CCCn1cc[n+](C)c1	inactive

Assay: qHTS assay to test for compound auto fluorescence at 590 nm (red) in HEK293 cell free culture (AID 720683)
Details: cell-free medium autofluorescence, Ex540/Em590 red; series mostly up to 91.3 µM
How it was run: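 Red-channel autofluorescence of compounds in culture medium (DMEM, 10% FBS), no cells, measured at 540/590 nm. Rose Bengal sodium is the reference fluorophore for equivalence.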

Compound	outcome
COP(=O)(OC)C(O)C(Cl)(Cl)Cl (configuration not stated)	inactive
Cc1cc(Cl)ccc1OCC(=O)O	inactive
CCCC[n+]1ccccc1C	inactive
O=C(O)COc1ccc(Cl)cc1Cl	inactive
CC(=O)[O][Hg][c]1ccccc1	inactive
O=C(O)C(Cl)Cl	inactive
CCCC[n+]1ccc(C)cc1	inactive
O=c1nc(O)n(Cl)c(=O)n1Cl	inactive
CCCCCCCCCCCCCC[P+](CCCCCC)(CCCCCC)CCCCCC	inactive
CCC(=O)C(CC(C)N(C)C)(c1ccccc1)c1ccccc1 (configuration not stated)	inactive
O=C(O)C(Cl)(Cl)Cl	inactive
CCC[N+]1(C)CCCC1	inactive
O=C(O)CC(O)(CC(=O)O)C(=O)O	inactive
CC(Cl)(Cl)C(=O)O	inactive
Nc1ccc(Cl)cc1	inactive
O=C(O)CCl	inactive

Compound	outcome
CCCCn1cc[n+](C)c1C	inactive
CC[N+](CC)(CC)CC	inactive
O=C(O)c1nc(Cl)ccc1Cl	inactive
Cc1cc(Cl)ccc1N	inactive
CCCCCCCCCCn1cc[n+](C)c1	inactive
COc1ccc(N)cc1	inactive
Nc1ccccc1	inactive
CCCC[n+]1ccccc1	inactive
CC(=O)O	inactive
O=c1[nH]c(=O)n(Cl)c(=O)n1Cl	inactive
O=P1(N(CCCl)CCCl)NCCCO1 (configuration not stated)	inactive
Cc1cc(-c2ccc(N)c(C)c2)ccc1N	inactive
C1CCC(NC2CCCCC2)CC1	inactive
COCC(=O)N(c1c(C)cccc1C)C(C)C(=O)OC (configuration not stated)	inactive
CN(C)[C@@H]1C(=O)C(C(N)=O)=C(O)[C@@]2(O)C(=O)C3=C(O)c4c(O)cccc4[C@@](C)(O)[C@H]3[C@H](O)[C@@H]12	inactive
CCCn1cc[n+](C)c1	inactive
